Assay results published in the supplement of paper PMC6555819.

Columns and labels:
Experiment in all cases: PBM binding z-score (relative to random genomic background probes); higher = stronger binding; sequences stand for … in GC…GCGATTGACAGCGTAGAATGAAGG
[1] = tested on: FXR:RXRa (NR concentration 270 nM, RXRa partner concentration 90 nM)
Outline: (§1)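 Binding z-scores were set against random background probes. The data came from custom Agilent 4×180K protein-binding microarrays carrying double-stranded probes with 34-nt variable regions, incubated 1 h with ligand-free nuclear receptor dimers. Partner-specific antibodies detected binding, and scanned fluorescence was regression-normalized.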

[2] = tested on: LXRa:RXRa (NR concentration 270 nM, RXRa partner concentration 90 nM)
Outline: as §1

[3] = tested on: LXRa homodimer (NR concentration 270 nM)
Outline: as §1

[4] = tested on: LXRb:RXRa (NR concentration 270 nM, RXRa partner concentration 90 nM)
Outline: as §1

[5] = tested on: LXRb homodimer (NR concentration 270 nM)
Outline: as §1

[6] = tested on: PPARa:RXRa (NR concentration 270 nM, RXRa partner concentration 90 nM)
Outline: as §1

[7] = tested on: PPARg:RXRa (NR concentration 180 nM, RXRa partner concentration 90 nM)
Outline: as §1

[8] = tested on: PPARg:RXRa 270nM:90nM, anti-RXR (NR concentration 270 nM, RXRa partner concentration 90 nM)
Outline: as §1

[9] = tested on: PPARg:RXRa 30nM:10nM, anti-RXR (NR concentration 30 nM, RXRa partner concentration 10 nM)
Outline: as §1

[10] = tested on: PPARg:RXRa 90nM:30nM, anti-RXR (NR concentration 90 nM, RXRa partner concentration 30 nM)
Outline: as §1

[11] = tested on: PPARg:RXRa DBDmut IVT, anti-RXR (DBD mutation: RXRa K156A/R161A, NR concentration 270 nM, RXRa partner concentration 90 nM)
Outline: as §1

[12] = tested on: PPARg:RXRa IVT, anti-PPARg (NR concentration 270 nM, RXRa partner concentration 90 nM)
Outline: as §1

[13] = tested on: PPARg DBDmut:RXRa IVT, anti-PPARg (DBD mutation: PPARg1 K132A/R137A, NR concentration 270 nM, RXRa partner concentration 90 nM)
Outline: as §1

[14] = tested on: PPARg DBDmut IVT, anti-PPARg (DBD mutation: PPARg1 K132A/R137A, NR concentration 270 nM)
Outline: as §1

[15] = tested on: PPARg homodimer (NR concentration 180 nM)
Outline: as §1

[16] = tested on: PXR:RXRa (NR concentration 270 nM, RXRa partner concentration 90 nM)
Outline: as §1

[17] = tested on: PXR homodimer (NR concentration 270 nM)
Outline: as §1

[18] = tested on: RARa:RXR (NR concentration 270 nM, RXRa partner concentration 90 nM)
Outline: as §1

[19] = tested on: RARa homodimer (NR concentration 270 nM)
Outline: as §1

[20] = tested on: RARb:RXRa (NR concentration 270 nM, RXRa partner concentration 90 nM)
Outline: as §1

| Sequence | PBM binding z-score [1] | PBM binding z-score [2] | PBM binding z-score [3] | PBM binding z-score [4] | PBM binding z-score [5] | PBM binding z-score [6] | PBM binding z-score [7] | PBM binding z-score [8] | PBM binding z-score [9] | PBM binding z-score [10] | PBM binding z-score [11] | PBM binding z-score [12] | PBM binding z-score [13] | PBM binding z-score [14] | PBM binding z-score [15] | PBM binding z-score [16] | PBM binding z-score [17] | PBM binding z-score [18] | PBM binding z-score [19] | PBM binding z-score [20] |
| --- | --- | --- | --- | --- | --- | --- | --- | --- | --- | --- | --- | --- | --- | --- | --- | --- | --- | --- | --- | --- |
| AGAATGAGGTTAAGATCAGGGACACAGAATACAT | 2.45 | 2.04 | 0.0815 | 1.81 | 0.324 | 3.55 | 2.54 | 2.39 | 0.988 | 1.85 | 3.45 | 3.13 | 1.64 | 0.953 | 1.01 | 1.54 | 0.664 | 2.14 | 1.57 | 2.23 |
| CGAACTAGGTCAGGGACAGTGAATCTCCGCACGC | 1.19 | 0.726 | -0.107 | 0.458 | -0.639 | 3.59 | 5.89 | 4.71 | 2.38 | 4.17 | 7.43 | 7.24 | 1.27 | 0.491 | 0.781 | 0.326 | -0.0952 | 0.867 | -0.305 | 3.18 |
| TCGAGTAGGTTACCAATGGGGGATTCAGCTTTCT | 0.454 | 1 | -0.159 | 2.46 | 5.29 | 1.74 | 0.645 | 2.31 | 1.35 | 2.08 | 3.04 | 3.87 | 3.52 | 5.09 | 0.376 | 1.15 | -0.444 | 1.17 | -0.393 | 1.06 |
| TCTCGGAGTACACGAAAGGTCAGAGCTCGACATC | 2.31 | 3.69 | 2.03 | 3.2 | -0.426 | 3.55 | 1.78 | 3.53 | 2.52 | 3.11 | 1.42 | 1.77 | 0.689 | 0.21 | 1.29 | 4 | -0.3 | 4.04 | -0.148 | 3.79 |
| CCTCGGAGGACAGAAGGTAAGAGCTGTCCGCTTT | -0.304 | -0.532 | -0.965 | -1.02 | -1.17 | -0.652 | -0.402 | -0.815 | -1.03 | -0.914 | -0.432 | -0.658 | -1.58 | -1.77 | -0.354 | -0.918 | -0.487 | -0.713 | -0.583 | 0.19 |
| GCTAGCTGGCCATTTGGGTCACTCAATGACGGGC | -0.265 | -0.387 | -0.995 | -0.164 | -1.15 | 0.689 | 0.205 | -0.0931 | -1 | -0.612 | 0.293 | 1.17 | -0.756 | -0.983 | -0.342 | -0.0667 | -0.751 | 0.365 | -1.31 | 0.859 |
| CGTCCACGGTCAAAGGTCAGTGAAGAGATGACGG | 5.45 | 4.83 | 1.87 | 3.7 | -0.0177 | 5.49 | 7.71 | 7.46 | 5.82 | 7.93 | 1.1 | 3.94 | -0.461 | -0.195 | 6.23 | 4.9 | 0.288 | 7.25 | 2.09 | 5.01 |
| TCATATAGGTAAAAGGTGAAAGTCGGTGTGGTAA | 1.8 | 2.29 | 0.452 | 2.29 | 0.0331 | 5.57 | 9.43 | 8.85 | 10.3 | 10.2 | 5.72 | 5.59 | 2.1 | 0.745 | 2.06 | 2.17 | 0.508 | 3.73 | 2.49 | 2.22 |
| CGTTCAAGGTCAAGGTCAGTGAAAGAGACTCGAA | 8.13 | 5.69 | 1.57 | 5.06 | 1.66 | 6.33 | 6.87 | 6.8 | 3.49 | 5.56 | 4.65 | 5.44 | 0.946 | 1.3 | 3.58 | 5.02 | 1.3 | 5.02 | 1.49 | 5.9 |
| ACTCGGAGAACAAAGGTCAGAGCTACGCCAGTGA | 3.2 | 3.85 | 1.8 | 3.29 | 0.2 | 4.69 | 5.98 | 5.81 | 4.63 | 6.07 | 0.49 | 2.78 | 0.171 | -0.0554 | 1.94 | 3.41 | 0.0377 | 3.89 | 0.493 | 4.21 |
| ATCGCAAGGTCGAAGGTGAGTATACCCACCCGAA | 1.5 | 1.58 | -0.525 | 1.16 | -0.359 | 3.01 | 2.77 | 3.69 | 0.969 | 2.25 | -0.513 | 1.21 | 0.246 | -0.257 | 0.231 | 1.89 | -0.311 | 2.65 | -0.621 | 2.41 |
| GGAACGAGGGCAAAGTTGATATCATCTGTCGACG | 1.25 | 0.812 | -0.316 | 0.894 | -0.47 | 3.94 | 6.68 | 6.84 | 6.13 | 7.1 | 3.87 | 4.19 | 0.622 | 0.251 | 0.45 | 1.18 | 0.208 | 1.62 | 0.254 | 2.32 |
| TCTATTAGTTGATTATGGCAACCGAAACAGCGGA | 0.958 | 0.726 | 0.306 | 0.64 | 1.08 | 0.209 | 0.113 | 1.91 | 4.11 | 3.45 | 2.17 | 0.613 | 1.3 | 1.66 | 1.37 | 0.553 | 0.671 | 0.747 | 1.89 | 0.407 |
| CATACAGGGTCAGCTAGGCTAGAGTAGGGACGGC | 4.44 | 2.68 | -0.0896 | 2.06 | -0.0361 | 4.12 | 3.06 | 2.93 | 0.539 | 2.03 | 1.19 | 2.32 | 0.769 | 0.0787 | 1.21 | 1.85 | -0.333 | 2.72 | 0.409 | 3.96 |
| ATATGTAGGTAAGCTGGGGTCATTCAGACTAGGC | 4.33 | 4.31 | 1.73 | 4.3 | 1.58 | 4.98 | 4.31 | 4.65 | 2 | 3.77 | 6.08 | 5.46 | 1.69 | 1.13 | 1.48 | 6.07 | 3.4 | 5.45 | 0.719 | 2.67 |
